“And” between values parts separate entries of the source, which are not always exact repeats. Equal values may be shown once. Compounds without any hit were thinned out: in the full panel of roughly 83,000, 20% have a hit.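 Single-dose data. Exposure time 48 hours. Values below 10 considered active.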 The source made the active and inactive calls.

The record followed here is PubChem BioAssay (NCI).

Test systems include T-47D breast; BT-549 breast; MDA-MB-435 melanoma; SW-620 colon; HCT-116 colon; HCC-2998 colon; KM12 colon.
What all share (assay): NCI-60 one-dose screen, 48 h (100 = growth as untreated, 0 = no growth, -100 = all killed)
The subject of another assay is MCF7 breast. To be noted: 10 µM.

Turning to `COc1ccc2oc(-c3ccc(Cl)cc3)c(N3CCN(C)CC3)c2c1`, the growth with T-47D breast (10 µM) is 14.6% (inactive); in the assay on BT-549 breast (10 µM), 134% (inactive); in the assay on MDA-MB-435 melanoma (10 µM) it was -19.3% (active); in the assay with SW-620 colon (10 µM) it was 0.0094% (active); in the assay on HCT-116 colon (10 µM), 22.4% (inactive); in the assay with HCC-2998 colon (10 µM), -12.4% (active). For the same molecule, the growth in the assay with KM12 colon (10 µM) was -46.6% (active).
Regarding `CC(=O)O[C@H]1C(=O)[C@@]2(C)[C@H]([C@H](OC(=O)c3ccccc3)[C@]3(O)C[C@H](OC(=O)[C@H](O)[C@@H](NC(=O)c4ccccc4)c4ccccc4)C(C)=C1C3(C)C)[C@]1(OC(C)=O)CO[C@@H]1C[C@@H]2O`, the growth was 35.5% (inactive) in the assay with T-47D breast (0.01 µM); 27.9% (inactive) in the assay with T-47D breast (2.5 µM); 32.5% (inactive) in the assay on T-47D breast (5 µM); 48.7% (inactive) and 32.3% (inactive) in the assay with T-47D breast (10 µM); -1.3% (active) with BT-549 breast (0.01 µM); 6.6% (active) with BT-549 breast (10 µM). The growth was -84.7% (active) in the assay with MDA-MB-435 melanoma (0.01 µM); -41.9% (active) in the assay on MDA-MB-435 melanoma (2.5 µM); -19.9% (active) with MDA-MB-435 melanoma (5 µM); -4.97% (active) and -14.7% (active) in the assay on MDA-MB-435 melanoma (10 µM); 24.4% (inactive) with SW-620 colon (0.01 µM); 38.5% (inactive) in the assay with SW-620 colon (2.5 µM). For the same molecule, the growth in the assay with SW-620 colon (5 µM) was 50.3% (inactive); in the assay on SW-620 colon (10 µM), 53.7% (inactive) and 53.5% (inactive); with HCT-116 colon (0.01 µM), 6.56% (active); in the assay with HCT-116 colon (2.5 µM) it was 2.87% (active); in the assay on HCT-116 colon (5 µM) it was 6.48% (active); in the assay with HCT-116 colon (10 µM), 11.9% (inactive) and 8.9% (active). The growth was -65.6% (active) in the assay with HCC-2998 colon (0.01 µM); -10.3% (active) in the assay on HCC-2998 colon (2.5 µM); 0.255% (active) in the assay with HCC-2998 colon (5 µM); -3.97% (active) and -21.4% (active) with HCC-2998 colon (10 µM); 10.6% (inactive) in the assay with KM12 colon (0.01 µM); 1.85% (active) in the assay with KM12 colon (2.5 µM). In addition, the growth in the assay with KM12 colon (5 µM) is 4.45% (active); with KM12 colon (10 µM), 2.94% (active) and 10.9% (inactive).
Regarding `O=[N+]([O-])c1cc(S(=O)(=O)Nc2ccccc2)ccc1Cl`, the growth in the assay on T-47D breast (10 µM) was 69.6% (inactive); in the assay with BT-549 breast (10 µM), 92.5% (inactive); with MDA-MB-435 melanoma (10 µM) it was 98.6% (inactive); in the assay with SW-620 colon (10 µM), 105% (inactive); with HCT-116 colon (10 µM) it was 92.1% (inactive); in the assay with HCC-2998 colon (10 µM), 90% (inactive). Besides, the growth with KM12 colon (10 µM) is 98.5% (inactive).
Take `CN(C)CCNc1cccc2sc3ccc(O)cc3c(=O)c12`: the growth in the assay with T-47D breast (10 µM) was 64.4% (inactive); in the assay on BT-549 breast (10 µM), 65.8% (inactive); in the assay on MDA-MB-435 melanoma (10 µM), 29.3% (inactive); in the assay with SW-620 colon (10 µM) it was 24.5% (inactive); with HCT-116 colon (10 µM) it was 25.3% (inactive); in the assay with HCC-2998 colon (10 µM) it was 17.9% (inactive). The growth in the assay with KM12 colon (10 µM) is 24.7% (inactive).
For `Cn1c2nc3ccccc3c-2nc2ccccc21`, the growth in the assay on T-47D breast (10 µM) is 78.9% (inactive) and 72% (inactive); in the assay on BT-549 breast (10 µM), 90.5% (inactive) and 92.6% (inactive); in the assay on MDA-MB-435 melanoma (10 µM) it was 109% (inactive) and 125% (inactive); with SW-620 colon (10 µM) it was 79% (inactive) and 90% (inactive); with HCT-116 colon (10 µM) it was 92.7% (inactive) and 80.9% (inactive); in the assay with HCC-2998 colon (10 µM), 118% (inactive) and 102% (inactive). Besides, the growth in the assay on KM12 colon (10 µM) was 92.4% (inactive) and 83.5% (inactive).
As to `CCC(=O)Oc1ccc(/C=N/NC(N)=S)nc1`, the growth in the assay with T-47D breast (10 µM) was 35.7% (inactive); in the assay on BT-549 breast (10 µM), 51.2% (inactive); in the assay with MDA-MB-435 melanoma (10 µM), 54.9% (inactive); with SW-620 colon (10 µM) it was 49.5% (inactive); in the assay on MCF7 breast, 22.5% (inactive); in the assay with HCT-116 colon (10 µM), 42% (inactive). Moreover, the growth with KM12 colon (10 µM) is 60.5% (inactive).
Consider `COc1ccc2c(c1)[nH]c1c(/C=C/c3ccccc3)nccc12`, for which the growth was 43.7% (inactive) in the assay with T-47D breast (10 µM); 61.8% (inactive) in the assay with BT-549 breast (10 µM); 85% (inactive) in the assay with MDA-MB-435 melanoma (10 µM); 72.1% (inactive) in the assay on SW-620 colon (10 µM); 29.9% (inactive) in the assay with HCT-116 colon (10 µM); 34.4% (inactive) in the assay on HCC-2998 colon (10 µM). The growth in the assay with KM12 colon (10 µM) was 71.1% (inactive).
`Cc1cc(C)c(N2C(=O)CC(Sc3ccccc3N)C2=O)c(C)c1` (configuration not stated): the growth was 87.8% (inactive) in the assay on T-47D breast (10 µM); 96.2% (inactive) with BT-549 breast (10 µM); -20.8% (active) in the assay with MDA-MB-435 melanoma (10 µM); 55.9% (inactive) with SW-620 colon (10 µM); 31.7% (inactive) in the assay on MCF7 breast; 79.2% (inactive) in the assay on HCT-116 colon (10 µM). Besides, the growth in the assay on KM12 colon (10 µM) was 50.9% (inactive).
On to `COc1cccc(C(c2cc3c(cc2O)OCO3)N2CCOCC2)c1OC` (configuration not stated), for which the growth is 97.2% (inactive) with T-47D breast (10 µM); 94.7% (inactive) in the assay on BT-549 breast (10 µM); 98% (inactive) with MDA-MB-435 melanoma (10 µM); 102% (inactive) in the assay with SW-620 colon (10 µM); 96.5% (inactive) in the assay with MCF7 breast; 102% (inactive) with HCT-116 colon (10 µM). The values for the growth with HCC-2998 colon (10 µM) and in the assay with KM12 colon (10 µM) were 113% (inactive) and 108% (inactive), respectively.
For the molecule `Cc1cc(N=C2C=CC(=[N+](C)C)C=C2)c(N)cc1N`, the growth in the assay on T-47D breast (10 µM) is 87.1% (inactive); with BT-549 breast (10 µM), 96.3% (inactive); with MDA-MB-435 melanoma (10 µM), 101% (inactive); with SW-620 colon (10 µM), 84.9% (inactive); in the assay on MCF7 breast, 68.8% (inactive); in the assay with HCT-116 colon (10 µM), 82.2% (inactive). The growth in the assay on HCC-2998 colon (10 µM) was 60.8% (inactive); in the assay with KM12 colon (10 µM) it was 89% (inactive).
For the molecule `C=C1N(C)c2ccc(Cl)cc2C1(C)C`, the growth with T-47D breast (10 µM) is 33.7% (inactive); in the assay on BT-549 breast (10 µM) it was 66.9% (inactive); in the assay with MDA-MB-435 melanoma (10 µM), 77.1% (inactive); with SW-620 colon (10 µM) it was 57.4% (inactive); in the assay on MCF7 breast it was 89% (inactive); in the assay with HCT-116 colon (10 µM), 17.2% (inactive). In addition, the growth was 68.7% (inactive) with HCC-2998 colon (10 µM) and 40.2% (inactive) with KM12 colon (10 µM).
As for `COc1cc(N)ccc1Nc1c2ccccc2nc2ccccc12`, the growth in the assay with T-47D breast (10 µM) was 92.3% (inactive); with BT-549 breast (10 µM), 90% (inactive); in the assay with MDA-MB-435 melanoma (10 µM) it was 87.9% (inactive); in the assay with SW-620 colon (10 µM), 4.74% (active); in the assay on MCF7 breast, 12.5% (inactive); in the assay on HCT-116 colon (10 µM), -88.5% (active). Also, the growth in the assay with HCC-2998 colon (10 µM) is 94.8% (inactive); in the assay on KM12 colon (10 µM) it was 36.2% (inactive).
For the molecule `N#CC(=C1C=CC(=NO)C=C1)c1ccccc1`, the growth in the assay with T-47D breast (10 µM) is -8.58% (active); in the assay on BT-549 breast (10 µM), -7.31% (active); with MDA-MB-435 melanoma (10 µM), -20.7% (active); in the assay on SW-620 colon (10 µM) it was 1.65% (active); in the assay on HCT-116 colon (10 µM), -47.8% (active); with HCC-2998 colon (10 µM), 90.6% (inactive). Further, the growth with KM12 colon (10 µM) is -57% (active).
Consider `CN(C)c1ccc(/C=C/c2ccnc3ccccc23)cc1N`, for which the growth in the assay with T-47D breast (10 µM) was 48.3% (inactive); in the assay on BT-549 breast (10 µM), 60.3% (inactive); in the assay on MDA-MB-435 melanoma (10 µM), 38.6% (inactive); in the assay on SW-620 colon (10 µM) it was 78.4% (inactive); with MCF7 breast, 62.9% (inactive); with HCT-116 colon (10 µM) it was 49.3% (inactive). For the same molecule, the growth was 104% (inactive) in the assay on HCC-2998 colon (10 µM) and 61.5% (inactive) in the assay with KM12 colon (10 µM).
On to `CCOC(=O)[C@]1(Br)CC[C@@]1(Br)C(=O)OCC`, for which the growth in the assay with T-47D breast (10 µM) is 70.7% (inactive); in the assay on BT-549 breast (10 µM), 123% (inactive); in the assay on MDA-MB-435 melanoma (10 µM), 94.8% (inactive); in the assay with SW-620 colon (10 µM), 76.2% (inactive); in the assay on HCT-116 colon (10 µM) it was 88.9% (inactive); with HCC-2998 colon (10 µM), 124% (inactive). In the assay with KM12 colon (10 µM), the growth is 142% (inactive).
Consider `Nc1nc(N)c2cc(Sc3ccc4ccccc4c3)ccc2n1`, for which the growth was 45.8% (inactive) in the assay on T-47D breast (10 µM); 67.4% (inactive) in the assay on BT-549 breast (10 µM); 33.8% (inactive) with MDA-MB-435 melanoma (10 µM); 18.9% (inactive) in the assay on SW-620 colon (10 µM); 15.4% (inactive) in the assay with HCT-116 colon (10 µM); -39.4% (active) in the assay with HCC-2998 colon (10 µM). The growth in the assay with KM12 colon (10 µM) was 23.8% (inactive).
For `S=P(N1CC1)(N1CC1)N1CC1`, the growth is 103% (inactive) and 98.1% (inactive) in the assay with T-47D breast (10 µM); 53.7% (inactive) in the assay with T-47D breast (100 µM); 102% (inactive) and 85.8% (inactive) in the assay with BT-549 breast (10 µM); 47.5% (inactive) in the assay on BT-549 breast (100 µM); 105% (inactive) and 97.2% (inactive) in the assay with MDA-MB-435 melanoma (10 µM); 64.8% (inactive) in the assay on MDA-MB-435 melanoma (100 µM). Besides, the growth in the assay on SW-620 colon (10 µM) was 110% (inactive) and 93.6% (inactive); in the assay with SW-620 colon (100 µM), 73% (inactive); in the assay with HCT-116 colon (10 µM) it was 95.9% (inactive) and 73.8% (inactive); in the assay with HCT-116 colon (100 µM) it was 51.3% (inactive); in the assay with HCC-2998 colon (10 µM), 109% (inactive); in the assay on HCC-2998 colon (100 µM), -5.61% (active). Further, the growth in the assay on KM12 colon (10 µM) was 111% (inactive) and 104% (inactive); in the assay with KM12 colon (100 µM), 83% (inactive).
With `NCc1c(O)ccc2ccccc12`, the growth was 98.3% (inactive) in the assay on T-47D breast (10 µM); 101% (inactive) in the assay with BT-549 breast (10 µM); 103% (inactive) in the assay with MDA-MB-435 melanoma (10 µM); 107% (inactive) with SW-620 colon (10 µM); 102% (inactive) with HCT-116 colon (10 µM); 102% (inactive) with HCC-2998 colon (10 µM). Also, the growth in the assay with KM12 colon (10 µM) was 96% (inactive).
